Results filed as inconclusive are left out. The source made the active and inactive calls. Calls follow the shape of the dose curve; as a rule, active = well fitted curve in the direction sought with a large enough effect; inconclusive = small, poorly fitted or top-dose-only effect, or another doubt; inactive = no such curve, though single readings can be large; an effect the other way counts as inactive or inconclusive.
Experiments:
MCC-13 = experiment: qHTS assay to identify novel small-molecules to repurpose for Merkel cell carcinoma treatment (AID 1296009); settings: MCC and control cell lines, CellTiter-Glo viability, 72 h; series mostly up to 46 µM; also: nearly all actives have a fitted effect of over 60% in size; also: potency is read from the fitted curve at half-maximal effect
In short: (§1)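 Cells were incubated with compound for 72 hr at 37 degree celsius before CellTiter-Glo addition. Luminescence was normalized with no-cell wells as full cytotoxicity and DMSO as baseline.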

MCC-26 = experiment: as above; settings: MCC and control cell lines, CellTiter-Glo viability, 72 h; series mostly up to 46 µM
In short: as §1

MKL-1 = experiment: as above; settings: MCC and control cell lines, CellTiter-Glo viability, 72 h; series mostly up to 46 µM
In short: as §1

MKL-2 = experiment: as above; settings: MCC and control cell lines, CellTiter-Glo viability, 72 h; series mostly up to 46 µM
In short: as §1

NIH3T3 = experiment: as above; settings: MCC and control cell lines, CellTiter-Glo viability, 72 h; at 44.8 µM (top of the series) unless noted
In short: as §1

UISO = experiment: as above; settings: MCC and control cell lines, CellTiter-Glo viability, 72 h; series mostly up to 46 µM
In short: as §1

WaGa = experiment: as above; settings: MCC and control cell lines, CellTiter-Glo viability, 72 h; series mostly up to 46 µM
In short: as §1

C33A = experiment: Primary qHTS to identify gynecologic anti-cancer compounds using libraries of approved drugs and bioactive compounds (AID 1345084); settings: Gynecologic cancer cell panel viability, ATPlite luminescence, 48 h; series mostly up to 57.5 µM; also: nearly all actives have a fitted effect of over 55% in size
In short: (§2)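 48 h compound exposure at 37 C, 5% CO2; five-point qHTS. ATPlite luminescence readout of cell ATP.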

CASKI = experiment: as above; settings: Gynecologic cancer cell panel viability, ATPlite luminescence, 48 h; series mostly up to 57.5 µM
In short: as §2

Es-2 = experiment: as above; settings: Gynecologic cancer cell panel viability, ATPlite luminescence, 48 h; series mostly up to 57.5 µM
In short: as §2

HeLa = experiment: as above; settings: Gynecologic cancer cell panel viability, ATPlite luminescence, 48 h; series mostly up to 57.5 µM
In short: as §2

Hek293T = experiment: as above; settings: Gynecologic cancer cell panel viability, ATPlite luminescence, 48 h, control line for the selectivity index; series mostly up to 57.5 µM
In short: as §2

JEG-3 = experiment: as above; settings: Gynecologic cancer cell panel viability, ATPlite luminescence, 48 h; series mostly up to 57.5 µM
In short: as §2

OV90 = experiment: as above; settings: Gynecologic cancer cell panel viability, ATPlite luminescence, 48 h; series mostly up to 57.5 µM
In short: as §2

PA-1 = experiment: as above; settings: Gynecologic cancer cell panel viability, ATPlite luminescence, 48 h; series mostly up to 57.5 µM
In short: as §2

SKOV3 = experiment: as above; settings: Gynecologic cancer cell panel viability, ATPlite luminescence, 48 h; series mostly up to 57.5 µM
In short: as §2

Tov-21-G = experiment: as above; settings: Gynecologic cancer cell panel viability, ATPlite luminescence, 48 h; series mostly up to 57.5 µM
In short: as §2

Tov112D = experiment: as above; settings: Gynecologic cancer cell panel viability, ATPlite luminescence, 48 h; series mostly up to 57.5 µM
In short: as §2

[1] = Drug repurposing screens with cells derived from glioblastoma tumor samples (AID 1345199); settings: GBM patient neurospheres viability, ATP luminescence, 48 h; Potency: tumour line A; series mostly up to 46.1 µM; also: nearly all actives have a fitted effect of over 40% in size
In short: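 Four patient lines of CD133+ GBM neurospheres were screened at several concentrations; hits were retested in those lines plus three slower-growing GBM lines, using 48-hour treatment and ATP-based viability.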
% is scaled to controls: 0 for no effect and ±100 for the full control effect.

O=C(NNC(=O)c1ccc(CNS(=O)(=O)c2ccc(F)c(Cl)c2)cc1)c1ccccc1
inactive: Potency (MCC-13) | Potency (MCC-26) | Potency (MKL-1) | Potency (MKL-2) | outcome (NIH3T3) | Potency (UISO) | Potency (WaGa)

C[C@]12CCC(=O)C=C1[C@@H]1CC1[C@H]1[C@H]3[C@@H]4C[C@H]4[C@@]4(CCC(=O)O4)[C@@]3(C)CC[C@H]12 (stereo not given in full)
inactive: Potency (MCC-13) | Potency (MCC-26) | Potency (MKL-1) | Potency (MKL-2) | outcome (NIH3T3) | Potency (UISO) | Potency (WaGa)

COc1ccc(CCC(=O)c2c(O)cc(O[C@@H]3O[C@H](CO)[C@@H](O)[C@H](O)[C@@H]3O[C@@H]3O[C@@H](C)[C@H](O)[C@@H](O)[C@@H]3O)cc2O)cc1O
inactive: Potency (MCC-13) | Potency (MCC-26) | Potency (MKL-1) | Potency (MKL-2) | outcome (NIH3T3) | Potency (UISO) | Potency (WaGa)

O=C(Nc1ccc(Oc2ccnc3[nH]ccc23)c(F)c1)c1cccn(-c2ccc(F)cc2)c1=O
inactive: Potency (MCC-13) | Potency (MCC-26) | Potency (MKL-1) | Potency (MKL-2) | outcome (NIH3T3) | Potency (UISO) | Potency (WaGa) | Potency (C33A) | Potency (CASKI) | Potency (Es-2) | Potency (HeLa) | Potency (Hek293T) | Potency (JEG-3) | Potency (OV90) | Potency (PA-1) | Potency (SKOV3) | Potency (Tov-21-G) | Potency (Tov112D)

CC(C)(O)Cn1c(NC(=O)c2ccc(-c3cn[nH]c3)s2)nc2cc(CN3CCOCC3)ccc21
active: Potency (MCC-13) 2960 nM | Potency (MCC-26) 4690 nM | Potency (MKL-1) 1180 nM | Potency (MKL-2) 14800 nM | Potency (UISO) 1870 nM

CC(=O)NC(CS)C(=O)O (stereo not given)
inactive: Potency (MCC-13) | Potency (MCC-26) | Potency (MKL-1) | Potency (MKL-2) | Potency (UISO) | Potency (WaGa)

Cc1cc(-c2nnc3n2CCCCC3)c(C)n1-c1ccccc1
active: Potency (MKL-2) 20900 nM
inactive: Potency (MCC-13) | Potency (MCC-26) | Potency (MKL-1) | Potency (UISO)

COc1cccc2c1C(=O)c1c(O)c3c(c(O)c1C2=O)C[C@@](O)(C(C)=O)C[C@H]3O[C@H]1C[C@H](N)[C@H](O)[C@H](C)O1
active: Potency (MCC-13) 590 nM | Potency (MCC-26) 372 nM | Potency (MKL-1) 33.2 nM | Potency (MKL-2) 23.5 nM | Potency (UISO) 46.9 nM

OCC(O)C(O)C(O)CO (stereo not given)
inactive: Potency (MCC-13) | Potency (MCC-26) | Potency (MKL-1) | Potency (MKL-2) | Potency (UISO) | Potency (WaGa)

COc1ccc(Nc2nccc(NCCO)n2)cc1
inactive: Potency (MCC-13) | Potency (MCC-26) | Potency (MKL-1) | Potency (MKL-2) | Potency (UISO) | Potency (WaGa)

N[C@H]1CN(c2c(F)cc3c(=O)c(C(=O)O)cn(C4C[C@@H]4F)c3c2Cl)CC12CC2 (stereo not given in full)
inactive: Potency (MCC-13) | Potency (MCC-26) | Potency (MKL-1) | Potency (MKL-2) | outcome (NIH3T3) | Potency (UISO) | Potency (WaGa) | Potency (CASKI) | Potency (Es-2) | Potency (HeLa) | Potency (Hek293T) | Potency (JEG-3) | Potency (OV90) | Potency (PA-1) | Potency (SKOV3) | Potency (Tov-21-G) | Potency (Tov112D) | Potency [1]

NC(=O)c1ncn([C@@H]2O[C@H](CO)[C@@H](O)[C@@H]2O)c1N
inactive: Potency (MCC-13) | Potency (MCC-26) | Potency (MKL-1) | Potency (MKL-2) | outcome (NIH3T3) | Potency (UISO) | Potency (WaGa)

c1ccc2c(Oc3nc(Nc4ccc(N5CCOCC5)cc4)c4ncn(C5CCCCC5)c4n3)cccc2c1
inactive: Potency (MCC-13) | Potency (MCC-26) | Potency (MKL-1) | Potency (MKL-2) | Potency (UISO) | Potency (WaGa) | Potency (C33A) | Potency (CASKI) | Potency (Es-2) | Potency (HeLa) | Potency (Hek293T) | Potency (JEG-3) | Potency (OV90) | Potency (PA-1) | Potency (SKOV3) | Potency (Tov-21-G) | Potency (Tov112D)

Cc1coc2c1C(=O)C(=O)c1c-2ccc2c(C)cccc12
inactive: Potency (MCC-13) | Potency (MCC-26) | Potency (MKL-1) | Potency (MKL-2) | Potency (WaGa) | Potency (CASKI) | Potency (Es-2) | Potency (HeLa) | Potency (Hek293T) | Potency (OV90) | Potency (Tov-21-G)

CCOC(=O)C=C[C@H](C[C@@H]1CCNC1=O)NC(=O)[C@@H](CC(=O)[C@@H](NC(=O)c1cc(C)on1)C(C)C)Cc1ccc(F)cc1
inactive: Potency (MCC-13) | Potency (MCC-26) | Potency (MKL-1) | Potency (MKL-2) | Potency (UISO) | Potency (WaGa)

CCN(CC)CCCCNc1ncc2c(n1)N(C)C(=O)N(c1c(Cl)c(OC)cc(OC)c1Cl)C2
inactive: Potency (MCC-13) | Potency (MCC-26) | Potency (MKL-1) | Potency (WaGa)

CC(C)(C)[C@H](NC(=O)c1ccc(N)c(Cl)c1)C(=O)N1CCC[C@@H]1C(=O)N[C@H](C#N)CC(=O)O
inactive: activity change, negative = cytotoxicity (MCC-13) 7.54% [at 4.84 µM] | activity change, negative = cytotoxicity (MCC-26) -4.4% [at 4.84 µM] | activity change, negative = cytotoxicity (MKL-1) 0.918% [at 4.84 µM] | outcome (NIH3T3) inactive [at 4.96 µM] | activity change, negative = cytotoxicity (UISO) 4.89% [at 4.84 µM] | activity change, negative = cytotoxicity (WaGa) -0.0966% [at 4.84 µM]

O=C(NCc1ccccc1)[C@H](Cc1ccccc1)NC(=O)[C@@H]1O[C@@H]1C(=O)NCCc1ccc(O)cc1
inactive: Potency (MCC-13) | Potency (MCC-26) | Potency (MKL-1) | Potency (UISO)
